Rows were chosen to be rich in hits. Some 0.44% of all compounds tested hit in one or more screens of this group.
YopH inh: YopH (Yersinia) phosphatase inhibition; fluorescence Ex485/Em525; inhibition, % (test concentration not listed); 140,000 tested, 0.16% active; AID 898; in the data active means inhibition above about 50%
RmlC RmlD mix: mixture blocks RmlC and RmlD coupled enzyme activity; inhibition, % at 5.5 µM; RmlC/RmlD coupled enzyme inhibition, 384-well mixture HTS; AID 1532; 110,000 tested, 0.39% active; in the data active means inhibition above about 30%, passing the limit was not always enough
RmlCD artifact: shows fluorescent artifact in RmlC/RmlD assay, dose-response counter-screen; 360 tested, 96% active; AID 1696; RmlC/RmlD assay fluorescence artifact counter-screen; calls only; shares compounds with RmlC RmlD mix; call rule not given here;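 further: compound alone with no enzyme and no substrates present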
The depositor's hits bear a star; i = inactive; · = no result shown; + = active, no number.

SMILES	YopH inh	RmlC RmlD mix	RmlCD artifact
COC(=O)Cc1c(C)c2c(OCc3nn[nH]n3)cc(C)cc2oc1=O	-61.1	37.7*	+
CCOc1cc(N2CCOCC2)c(OCC)cc1NC(=O)COC(=O)c1cccc2ccccc12	-4.5	·	·
COC(=O)C1=CNC=C(C(=O)OC)C1c1cccc(OC)c1	-26.9	50.5*	+
O=C(CSc1ccc2ccccc2n1)N1CCC(c2noc3ccc(F)cc23)CC1	-15.1	10.5	·
COc1cccc(OCCCOc2ccccc2C(C)C)c1	-29.2	-7.5	·
COc1ccc(C)cc1NC(=O)c1cnc2scc(C)n2c1=O	23.1	47.5*	+
COCCn1c(Cc2ccccc2)nnc1SCc1ccc([N+](=O)[O-])cc1	-19.8	·	·
Cc1ccc2nc(-c3cccc(S(=O)(=O)N(C)C)c3)cn2c1	-31.3	9.6	·
CNC(=O)c1cc2c(s1)-c1ccccc1CC2	·	·	+
COc1cc2cc(CN(Cc3ccc4c(c3)OCO4)C(=O)c3ccco3)c(=O)[nH]c2cc1OC	-14.7	45.8*	+
COc1cc(/C=C2/C(=N)N3C=CSC3=NC2=O)ccc1OCCCOc1ccccc1C	-9.5	12.7	·
O=S(=O)(c1cccc(-c2cn3cccnc3n2)c1)N1CCOCC1	-18.2	67.0*	+
CCN(CC)Cc1c(O)c(Cl)cc2c(C)c(C)c(=O)oc12	-16.7	67.9*	+
Cc1cc(NC(=O)/C=C/c2ccc(Cl)cc2)no1	7.5	·	·
CC1Cc2ccccc2N1C(=O)c1cc2c(=O)n3ccccc3nc2n1C (stereo not given)	-32.4	3.7	·
CCOc1ccccc1Oc1c(C)oc2c(CN3CCN(C)CC3)c(O)ccc2c1=O	-14.6	19.0	·
O=c1oc2c(CN3CCOCC3)c(O)ccc2c2c1CCC2	-28.6	99.6*	+
COC(=O)Cc1c(C)c2ccc(OCC(C)=O)c(C)c2oc1=O	-10.6	8.1	·
CCc1cc(=O)oc2c(C)c(O)c(CN(C)C)cc12	-1.4	81.9*	+
CCOc1ccc2nc(NC(=O)c3cccc(-c4cc5ccccc5oc4=O)c3)sc2c1	-4.3	·	·
COc1ccc2cc(C(C)=O)c(=O)oc2c1	-29.4	·	·
COc1ccc(C)cc1NC(=O)c1cnc2n(c1=O)CCS2	-13.2	7.2	·
CCCOc1ccc2c(C)c(CC(=O)OC)c(=O)oc2c1	-7.8	-8.5	·
CCOCCOC(=O)COc1ccc2c(-c3ccccc3)cc(=O)oc2c1	-23.0	·	·
CC1CCCC(C)N1C(=O)CSc1nnc(COc2ccccc2)n1-c1ccccc1 (stereo not given)	-2.7	-5.9	·
SMILES	YopH inh	RmlC RmlD mix	RmlCD artifact
O=C(CN1CCCC1)Nc1ccc(-c2nc3cc(NC(=O)CN4CCCC4)ccc3o2)cc1	-7.0	46.1*	+
O=C(CNC(=O)c1cccc(F)c1)N/N=C/c1cccc([N+](=O)[O-])c1	-38.2	·	·
Cc1c(Br)c(=O)oc2c(Br)c(O)c(O)cc12	-6.9	·	·
O=S(=O)(c1cccc(-c2cn3cccnc3n2)c1)N1CCCCCC1	-33.0	-24.9	·
CC(=O)Oc1cc2oc(=O)cc(C)c2cc1OC(C)=O	-22.8	i	·
CN1CCN(CCCNC(=O)c2ccc3c(c2)N(Cc2ccccc2)CCS3)CC1	-35.9	37.5*	+
Cc1cc(C)c(C)c(S(=O)(=O)ON2C(=O)c3ccccc3C2=O)c1C	-55.9	114.1*	+
CC(C)CN(Cc1c(O)ccc2c3c(c(=O)oc12)CCC3)CC(C)C	-111.7	95.0*	+
CC(C)NC(=O)C(OC(=O)c1ccccc1)C(OC(=O)c1ccccc1)C(=O)O (stereo not given)	-22.9	-10.9	·
CCCOC(=O)c1ccc(Oc2coc3c(CN(CC)CC)c(O)ccc3c2=O)cc1	-2.5	·	·
Cc1onc(-c2c(F)cccc2Cl)c1C(=O)NC1CCSC1=O (stereo not given)	-0.6	-9.6	·
CCOC(=O)C1CCCN(C(=O)c2cc(Nc3ccc(OC)cc3)nc3ccccc23)C1 (stereo not given)	0.3	3.8	·
COC(=O)c1sc2nc(N)c(C#N)cc2c1N	-23.6	·	·
NNc1nnc(-c2ccccc2)c(-c2ccccc2)n1	-19.4	5.1	·
O=C(NCc1cccnc1)C(=O)NCC1OCCCN1S(=O)(=O)c1ccccc1 (stereo not given)	13.7	·	·
CC(=O)Oc1ccc2c(C)cc(=O)oc2c1	-11.0	+	+
O=c1cc(O)c2ccc(O)cc2o1	·	103.9	·
CCOC(=O)CCCCC(=O)c1[nH]c(=O)[nH]c1CSc1nnc2c3ccccc3n(C(C)C)c2n1	-27.7	·	·
Cc1cc(C)c(S(=O)(=O)ON2C(=O)c3ccccc3C2=O)cc1C	-30.3	146.4*	+
O=C(COC(=O)c1cc(-c2ccco2)nc2ccccc12)NCc1ccccc1	-26.3	-27.1	·
COc1ccc2c(C)cc(=O)oc2c1C	-31.9	-3.9	·
COc1ccc(NC(=O)c2oc3ccccc3c2NC(=O)COc2ccccc2OC)c(OC)c1	11.8	103.8*	+
Cc1c(O)ccc2c3c(c(=O)oc12)CCCC3	-29.7	69.6	·
Cc1ccccc1NC(=O)C1CCCN1/C=C/C(=O)C(F)(F)F (stereo not given)	-28.9	·	·
O=[N+]([O-])c1ccc(/C=C2\CCC(C3=CCCC3)=C2N2CCOCC2)cc1	-17.8	·	·
SMILES	YopH inh	RmlC RmlD mix	RmlCD artifact
CN(C)Cc1c(O)ccc2oc(Cc3ccccc3)cc12	-19.5	4.1	·
O=c1oc2cc(O)ccc2c2ccccc12	-14.7	-12.3	·
CC(C)CN(C(=O)c1cc2ccccc2o1)c1c(N)n(CC(C)C)c(=O)[nH]c1=O	16.4	·	·
Cc1ccccc1NC(=O)c1ccccc1NC(=O)CCC(=O)O	-20.0	·	·
CCOc1cc(/C=C2/C(=N)N3C=CSC3=NC2=O)ccc1OCCCOc1ccccc1C	-1.5	40.1*	+
Clc1ccc(-c2cn3cccnc3n2)cc1Cl	-11.7	8.9	·
CCCCC(=O)Nc1cccc(NC(=S)NC(C)=O)c1	-27.4	·	·
O=C(N/N=C/c1ccc(F)c(F)c1)c1cc2c(s1)-c1ccccc1CC2	-30.5	-111.4	·
CCN(CC)Cc1c(O)ccc2c(C)c(CC(=O)OC)c(=O)oc12	-3.0	109.7*	+
Cc1cc(=O)oc2c(CN(CC(C)C)CC(C)C)c(O)ccc12	-31.0	104.9*	+
CCNC(=O)NC(=O)COC(=O)CCCSc1nc2ccccc2s1	-29.0	·	·
Cc1nc2c(c(=O)n1CCC1=CCCCC1)c1nc3ccccc3nc1n2/N=C/c1ccccc1	-11.3	-5.0	+
Clc1ccc(-c2cn3cccnc3n2)cc1	-7.4	39.7*	+
COc1ccc2cc3cc(C(=O)NC(C)C)oc3nc2c1	-1.0	96.4*	+
CCN(CC)CC(=O)Nc1ccc(-c2nc3cc(NC(=O)CN(CC)CC)ccc3o2)cc1	-17.1	-27.4	·
COc1ccc2cc(-c3nc4ccccc4n3C)c(=O)oc2c1	-24.3	31.1*	+
COc1ccc(-c2cc(C(F)(F)F)c(C#N)c(SCC(=O)Nc3nc(C)co3)n2)cc1	-6.2	+	+
CCOc1ccccc1N=c1oc2cc(O)ccc2cc1C(=O)NCC1CCCO1 (stereo not given)	-3.6	1.6	·
O=C(NCCN1CCOCC1)c1ccc2c(c1)N(Cc1ccccc1)CCS2	-42.7	17.7	·

High-throughput results deposited in PubChem BioAssay by several laboratories.
